In PubChem BioAssay (NCI):
This is part of a sample that, as a whole, favours compounds with a hit. Of some 83,000 tested, about 20% had one in any assay.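 96-well plates, one dose, 48 hours. Percent growth reported; active if below 10.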 Values without a mark were called inactive. Activity calls are given as the source filed them.

How the values were obtained:
Test in all cases: NCI-60 one-dose screen, 48 h (100 = growth as untreated, 0 = no growth, -100 = all killed)
Settings in all cases: 10 µM
[1] = test system: SK-MEL-2 melanoma
[2] = test system: EKVX NSCLC
[3] = test system: SN12C renal
[4] = test system: UO-31 renal
[5] = test system: TK-10 renal
[6] = test system: CAKI-1 renal
[7] = test system: A498 renal
[8] = test system: CCRF-CEM leukemia
[9] = test system: MOLT-4 leukemia
[10] = test system: ACHN renal

Row | SMILES | growth [1] | growth [2] | growth [3] | growth [4] | growth [5] | growth [6] | growth [7] | growth [8] | growth [9] | growth [10]
1 | Cc1nc(Nc2nc(C)c3ccc(OCCN4CCOCC4)cc3n2)[nH]c(=O)c1C | -90.3% (active) | -3.4% (active) | -10.4% (active) | -63.8% (active) | 17.6% | -38.4% (active) | -79% (active) | -7.55% (active) | 1.13% (active) | 
2 | O=C(Cc1ccc2c(c1)CN(C1CCC(=O)NC1=O)C2=O)NCCc1ccccc1 (centres undefined) | 26% | 67.2% | 8.84% (active) | -10.4% (active) | 45.8% | 63.6% | 1.53% (active) | 10.6% | -13.2% (active) | 
3 | CN1C(=O)N(C)C2SC(N/N=C/C=C/c3ccccc3)=NC21 (centres undefined) | 81.9% | 86.6% | 85.6% | 58.4% | 99.6% | 83.6% | 81.5% | 47.5% | 46.7% | 
4 | Cc1ccc(-c2cc(-c3cc4ccccc4nc3Cl)[nH]c(=S)n2)cc1 | 11.8% | 50% | 63.8% |  | 107% | 61.5% | 79.5% | 33.2% | 17.5% | 46.5%
5 | CC1=N/C(=C\c2ccc(N(C)C)cc2)C(=O)N1CCc1ccc(S(N)(=O)=O)cc1 | 97.9% | 95.2% |  | 87.9% | 110% | 88.3% | 102% | 88.4% | 93.6% | 105%
6 | N#Cc1c(NC(=O)c2ccc(C(O)(C(F)(F)F)C(F)(F)F)cc2)sc2c1CCC(=O)C2 | -27.4% (active) | -89.6% (active) |  | -98.8% (active) | 2.24% (active) | -68.9% (active) | 13.6% | 1.92% (active) | -40.9% (active) | -98.3% (active)
7 | COc1cccc(/C=N/NC(=O)c2ccc3nc(-c4ccc(Cl)cc4)[nH]c3c2)c1O | -95.1% (active) | -53.8% (active) |  | -2.17% (active) | -11.1% (active) | -66.1% (active) | -69.1% (active) | -40.6% (active) | -50.4% (active) | -34% (active)
8 | COc1cc(/C=N/NC(=O)c2ccc3nc(-c4ccc(Cl)cc4)[nH]c3c2)cc(OC)c1OC | -17.3% (active) | 9.25% (active) |  | 58.9% | 37.4% | 2.87% (active) | -31.1% (active) | -4.37% (active) | 3.96% (active) | 30.1%
9 | NC1=NC(c2ccccc2Cl)N=C(Nc2nn[nH]n2)N1 (centres undefined) | 116% | 96.2% | 107% |  | 99.6% | 94.5% | 104% | 151% | 124% | 103%
10 | Cc1ccc(-c2cc(-c3cc4ccccc4nc3Cl)[nH]c(=O)n2)cc1 | 41% | 27.4% | 0.368% (active) |  | 26.3% |  | 57.3% | -30.1% (active) | -21.6% (active) | 38.6%
11 | N#Cc1c(NC(=O)c2cccc(C(F)(F)F)c2)sc2c1CCC(O)=C2 | -1.48% (active) | 22.8% |  | 17.6% | 63.1% | 44.5% | 69% | 21.9% | 25.9% | 31.4%
12 | COc1ccc2[nH]c(=O)c(CSc3cccc(N)c3)cc2c1 | 64% | 48.7% |  | 56.8% | 72.3% | 40.5% | 72.6% | 47.2% | 41.2% | 20.9%
13 | N#Cc1c(NC(=O)c2ccc(C(F)(F)F)c(Cl)c2)sc2c1CCC(=O)C2 | -9.04% (active) | -79.9% (active) |  | -98.8% (active) | 16% | -72% (active) | 74.1% | 5.53% (active) | -6.19% (active) | -96.5% (active)
14 | O=c1nc(-c2ccccc2)cc(-c2cc3ccccc3nc2Cl)[nH]1 | 82.8% | 61.6% | 20.7% |  | 87.7% | 56.6% | 104% | -29.3% (active) | -18.7% (active) | 39.1%
15 | C/C(=C\CSc1ccccc1C(=O)O)CCCC(C)CCCC(C)CCCC(C)C (centres undefined) | -12% (active) | 43.3% |  | 49.5% | 87.7% | 45.1% | 97.4% | 29.8% | 16.3% | 
16 | S=c1nc(-c2ccccc2)cc(-c2cc3ccccc3nc2Cl)[nH]1 | 37.5% | 70% | 88.3% |  | 162% | 57.2% | 126% | 43.5% | 30.8% | 77.7%
17 | COc1cc2c(cc1OC)CN(CCCCOc1cc(O)c3c(=O)cc(-c4ccccc4)oc3c1)CC2 | 66.6% | 76.6% |  | 51% | 117% | 56.9% | 127% | 32.2% | 20.2% | 66.8%
18 | COc1ccc2nc(Cl)c(-c3cc(-c4ccccc4)nc(=S)[nH]3)cc2c1 | 9.29% (active) | 65.6% | 75.6% |  | 129% | 56.9% | 87.7% | 64.5% | 23.8% | 
19 | Cc1cc(C(F)(F)F)ccc1C(=O)Nc1sc2c(c1C#N)CCC(=O)C2 | -38.4% (active) | -25.5% (active) |  | -98% (active) | -2% (active) | -50.8% (active) | 85.2% | 6.32% (active) | 2.54% (active) | -95.9% (active)
20 | COc1cc(OC(F)(F)F)ccc1C(=O)Nc1sc2c(c1C#N)CCC(=O)C2 | 105% | 46.7% |  | 62.4% | 94.2% | 71.6% | 137% | 18.3% | 90.8% | 87.1%
21 | COc1ccc(OC)c(/C=N/NC(=O)c2ccc3nc(-c4ccc(Cl)cc4)[nH]c3c2)c1 | 103% | 57.5% |  | 68% | 89.1% | 61.6% | 43.8% | 43.9% | 41.1% | 46.9%
22 | CC(=O)OC[C@@]1(C)C2CC[C@]3(C)C(CC=C4C5CC(C)(C)CC[C@]5(C(=O)Nc5ccccc5)CC[C@]43C)[C@@]2(C)C[C@@H](OC(C)=O)[C@@H]1OC(C)=O (some centres undefined) | 35.4% | 26.8% |  | 33.1% | 53.1% | 37.2% | 64.6% | 29.7% | 24.4% | 34.4%
23 | O=c1cc(-c2ccccc2)oc2cc(OCCCNCc3ccccc3)cc(O)c12 | -81.4% (active) | 8.87% (active) |  | -9.86% (active) | 37.3% | -24% (active) | -14.5% (active) | 10.1% | -13% (active) | 3.03% (active)
24 | N#Cc1c(NC(=O)c2ccc(C(F)(F)F)cc2C(F)(F)F)sc2c1CCC(=O)C2 | -38.2% (active) | -57.5% (active) |  | -99.7% (active) | -27.8% (active) | -67.6% (active) | 28.6% | -30% (active) | -16% (active) | -99.4% (active)
25 | Cn1cc(-c2cc(N)n3nc(-c4c[nH]c5ccc(Br)cc45)cc3n2)c2cc(Br)cnc21 | -83.6% (active) | -84.1% (active) |  | -70.9% (active) | -81.9% (active) |  | -86.5% (active) | -32.1% (active) | -28.6% (active) | -93.2% (active)
26 | COc1ccc2nc(Cl)c(-c3cc(-c4ccccc4)nc(=O)[nH]3)cc2c1 | 93.3% | 73.3% | 42.9% |  | 96.9% | 74.2% | 104% | 16.4% | -11.4% (active) | 79%
27 | COc1ccc2nc(Cl)c(-c3cc(-c4ccccc4)nc(N)n3)cc2c1 | 69.5% | 59.8% | 10% |  | 74.4% | 60.4% | 84.8% | -4.77% (active) | -18.1% (active) | 55.4%
